CHT allo act – CHT positive allosteric modulators, primary screen, cell-based, membrane potential dye, choline EC20 | High affinity choline transporter 1 (Homo sapiens), Q9GZV3 | CHT-expressing cells; stronger effect = higher value; LV-AA mutant CHT in HEK293 cells | B-score at 10 µM | 310,000 tested, 0.49% active | AID 488977, 2010;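 active = initial fluorescence not abnormally high and integrated response B-score, plate-corrected, over 3 SD above library mean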
Target sequence (Q9GZV3 whole entry, looked up): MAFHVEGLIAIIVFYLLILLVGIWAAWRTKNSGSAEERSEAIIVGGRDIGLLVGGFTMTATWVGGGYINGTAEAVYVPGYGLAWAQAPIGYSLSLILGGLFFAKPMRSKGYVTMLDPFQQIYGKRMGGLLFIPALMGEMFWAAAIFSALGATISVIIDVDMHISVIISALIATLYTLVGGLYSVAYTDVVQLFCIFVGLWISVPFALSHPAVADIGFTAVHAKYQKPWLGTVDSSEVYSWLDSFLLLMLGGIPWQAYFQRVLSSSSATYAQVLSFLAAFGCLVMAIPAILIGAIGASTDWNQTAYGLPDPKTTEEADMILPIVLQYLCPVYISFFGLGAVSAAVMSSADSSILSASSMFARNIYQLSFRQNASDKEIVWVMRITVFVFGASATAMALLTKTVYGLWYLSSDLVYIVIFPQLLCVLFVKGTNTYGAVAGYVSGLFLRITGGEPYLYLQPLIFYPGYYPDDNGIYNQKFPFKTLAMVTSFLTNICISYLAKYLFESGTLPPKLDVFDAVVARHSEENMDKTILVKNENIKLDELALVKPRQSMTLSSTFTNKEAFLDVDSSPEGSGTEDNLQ
TMEM16A inh – TMEM16A chloride channel inhibitors, primary screen, cell-based, HTS; Anoctamin-1 (Mus musculus), Q8BHY3; HEK293 TMEM16A/YFP iodide influx fluorescence, ionomycin; normalized B-score (activity score, 25-100; higher = stronger inhibition) at 10 µM; 310,000 tested, 1.2% active; AID 588511, 2011;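 active = ratio plate-corrected score three or more library SD toward inhibition, starting fluorescence score within five deviations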;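 note: score derived from kinetic fluorescence span divided by baseline fluorescence per well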
CHT inh – inhibitors of human choline transporter CHT | CHT-expressing cells, membrane potential dye, choline response; stronger effect = lower value | B-score at 10 µM | 310,000 tested, 0.86% active;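 active = B-score over 3 SD under the library average, and starting fluorescence ratio not unusually high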;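 note: choline stimulus applied at its EC90 after an EC20 pre-addition; B-score computed on integrated fluorescence ratio after choline addition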
ANO1 activ – TMEM16A chloride channel activators or potentiators, primary screen, cell-based, HTS | HEK293 TMEM16A/YFP-H148Q/I152L, iodide quench fluorescence; stronger effect = lower value | 340,000 tested, 0.3% active | B-score at 10 µM | Anoctamin-1 (Mus musculus), Q8BHY3;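 active = fluorescence-ratio B-score plate-corrected deviation score at least 3 library SD below zero, with starting fluorescence score within 5 deviations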;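 note: channel opened by trigger with iodide after compound preincubation; score built on the fluorescence ratio of max minus min over baseline; more negative score means more quench and so TMEM16A activation or potentiation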
TMEM16A reconf – TMEM16A chloride channel inhibitors, confirmation, cell-based, re-confirmation. HEK293 TMEM16A/YFP-H148Q, iodide quench fluorescence; ionomycin added to raise cell calcium. inhibition, % at 10 µM. AID 652189, 2013. shares compounds with TMEM16A inh. 2,300 tested, 39% active;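 active = mean duplicate percent inhibition, scaled so buffer wells are 0 and the reference blocker 100, over three buffer SD above buffer mean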
TMEM16A Ca cntr – calcium mobilization in TMEM16A/YFP HEK293 cells, confirmation, counter-screen for TMEM16A inhibitor project; Fluo4 calcium mobilization; shares compounds with TMEM16A inh; 2,300 tested, 2% active; calcium response (% of ionomycin), % at 10 µM; AID 652231, 2013;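 active = duplicate-averaged calcium signal over 20% of the ionomycin maximum, relative to buffer baseline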;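 note: each well's signal is peak minus trough fluorescence divided by its pre-addition baseline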
YFP-HEK293 quench – iodide YFP quench changes in parental YFP-HEK293, counter-screen for TMEM16A inhibitor project, cell-based; shares compounds with TMEM16A inh; ionomycin; YFP ratio F(max-min)/F0 at 10 µM; 2,300 tested, under 10 active; AID 652233, 2013;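 active = yellow fluorescent protein signal ratio exceeding the buffer control mean by over 5 SD of those controls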;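 note: ratio is mean of duplicate wells from kinetic YFP trace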
ClC-1 rat inh – ClC-1 chloride channel inhibition, selectivity assay for TMEM16A inhibitor project, cell-based, voltage-dependent ClC-1. ratio percent, % at 10 µM. 2,300 tested, under 10 active. shares compounds with TMEM16A inh. CHO ClC-1-YFP, iodide influx fluorescence quench; iodide control reads 0, buffer control 100;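 active = duplicate-mean ratio percent above the mean of iodide-only control wells, which defines zero, plus 5 of their SD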;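 note: higher percent means stronger block of ClC-1 iodide influx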
Numbers stand for hits. This is a sample that favours compounds with a hit; in the whole collection about 2.4% have one here.

How did CCOC(=O)c1[nH]c2ccc(OC)cc2c1NC(=O)CN1CCSCC1 do in these assays?
CHT allo act: inactive; TMEM16A inh: 100; CHT inh: inactive; ANO1 activ: inactive; TMEM16A reconf: inactive; TMEM16A Ca cntr: inactive; YFP-HEK293 quench: inactive; ClC-1 rat inh: inactive

Results for CCC1(CC)Cc2ccccc2C(=O)N1 ?
CHT allo act: inactive; TMEM16A inh: inactive; CHT inh: inactive; ANO1 activ: inactive

What do the screens show for `Cc1nn(C)c(C)c1CN(Cc1nc(CCC(C)C)no1)C(C)C`?
CHT allo act: inactive; TMEM16A inh: 25; CHT inh: inactive; ANO1 activ: inactive; TMEM16A reconf: inactive; TMEM16A Ca cntr: inactive; YFP-HEK293 quench: inactive; ClC-1 rat inh: inactive

How did Cc1ccc(C(=O)c2c3ccc([N+](=O)[O-])cc3[n+]([O-])n2CCC(N)=O)cc1 do in these assays?
CHT allo act: inactive; TMEM16A inh: inactive; CHT inh: inactive; ANO1 activ: inactive

How did CCOC(=O)CCC(=O)NNC(=O)COc1ccc(C(C)C)cc1Br do in these assays?
CHT allo act: inactive; TMEM16A inh: inactive; CHT inh: inactive; ANO1 activ: inactive

How did CCOCCCNC(=O)c1cccc(NC(=O)C2=C(C)OCCS2)c1 do in these assays?
CHT allo act: inactive; TMEM16A inh: inactive; CHT inh: inactive; ANO1 activ: inactive

Results for CC(C)OC(=O)C1C2C=CC3(CN(Cc4cccs4)C(=O)C13)O2 (stereo unspecified) ?
CHT allo act: inactive; TMEM16A inh: 100; CHT inh: inactive; ANO1 activ: inactive; TMEM16A reconf: inactive; TMEM16A Ca cntr: inactive; YFP-HEK293 quench: inactive; ClC-1 rat inh: inactive

How did CCN1CCN(CCn2c(=S)[nH]c3ccccc3c2=O)CC1 do in these assays?
CHT allo act: inactive; TMEM16A inh: inactive; CHT inh: inactive

What do the screens show for `C=CCn1c(SC(C)C(=O)NCc2ccc3c(c2)OCO3)nc2scc(-c3ccccc3)c2c1=O` (stereo unspecified)?
CHT allo act: inactive; TMEM16A inh: 100; CHT inh: inactive; ANO1 activ: inactive; TMEM16A reconf: inactive; TMEM16A Ca cntr: inactive; YFP-HEK293 quench: inactive; ClC-1 rat inh: inactive

What do the screens show for `CCC1=NN(C(=O)c2ccccc2Br)C(O)(c2ccc(Br)cc2)C1` (stereo unspecified)?
CHT allo act: inactive; TMEM16A inh: inactive; CHT inh: inactive; ANO1 activ: inactive

Results for COc1ccc(C(=O)Nc2nnc(SCC(=O)NCC3CCCO3)s2)cc1OC (stereo unspecified) ?
CHT allo act: inactive; TMEM16A inh: inactive; CHT inh: inactive; ANO1 activ: inactive

How did Cc1ccccc1S(=O)(=O)N1[C@@H](c2ccc(F)cc2)C(C(=O)O)=CC[C@H]1c1ccc(Cl)cc1 do in these assays?
CHT allo act: inactive; TMEM16A inh: 100; CHT inh: inactive; ANO1 activ: inactive; TMEM16A reconf: 28%; TMEM16A Ca cntr: inactive; YFP-HEK293 quench: inactive; ClC-1 rat inh: inactive

What do the screens show for `COCC(=O)NC1CCN(S(=O)(=O)c2ccc(C(=O)O)cc2)CC1`?
CHT allo act: inactive; TMEM16A inh: inactive; CHT inh: inactive; ANO1 activ: inactive

How did COc1ccccc1-c1nc2n(n1)C(c1ccc(Cl)cc1)C(C(N)=O)=C(C)N2 (stereo unspecified) do in these assays?
CHT allo act: inactive; TMEM16A inh: inactive; CHT inh: inactive; ANO1 activ: inactive

Results for CC(C)CN(C(=O)CC1OC(=O)c2ccccc21)c1c(N)n(Cc2ccccc2)c(=O)[nH]c1=O (stereo unspecified) ?
CHT allo act: inactive; TMEM16A inh: inactive; CHT inh: inactive; ANO1 activ: inactive

What do the screens show for `O=C(C[n+]1cn(C(F)F)c2ccccc21)c1ccc(OC(F)F)cc1`?
CHT allo act: inactive; TMEM16A inh: inactive; CHT inh: inactive; ANO1 activ: inactive

What do the screens show for `Fc1nc(F)c(F)c(NCCCNc2c(F)c(F)nc(F)c2F)c1F`?
CHT allo act: inactive; TMEM16A inh: 100; CHT inh: inactive; ANO1 activ: inactive; TMEM16A reconf: 51.5%; TMEM16A Ca cntr: inactive; YFP-HEK293 quench: inactive; ClC-1 rat inh: inactive

What do the screens show for `Fc1ccc(NCc2cccnc2)cc1`?
CHT allo act: inactive; TMEM16A inh: 100; CHT inh: inactive; ANO1 activ: inactive; TMEM16A reconf: inactive; TMEM16A Ca cntr: inactive; YFP-HEK293 quench: inactive; ClC-1 rat inh: inactive

How did Cc1cc(=O)oc2cc(OCC(=O)OCC(=O)N3CCc4ccccc43)ccc12 do in these assays?
CHT allo act: inactive; TMEM16A inh: 25; CHT inh: inactive; ANO1 activ: inactive; TMEM16A reconf: inactive; TMEM16A Ca cntr: inactive; YFP-HEK293 quench: inactive; ClC-1 rat inh: inactive

How did O=C(Nc1nnc(-c2cccs2)o1)c1cccc(C(F)(F)F)c1 do in these assays?
CHT allo act: inactive; TMEM16A inh: 25; CHT inh: inactive; ANO1 activ: inactive; TMEM16A reconf: inactive; TMEM16A Ca cntr: 26.0%; YFP-HEK293 quench: inactive; ClC-1 rat inh: inactive

How did CCN(CC)S(=O)(=O)c1cccc(NC(=O)CNc2cccc(S(=O)(=O)N3CCCC3)c2)c1 do in these assays?
CHT allo act: inactive; TMEM16A inh: 25; CHT inh: inactive; ANO1 activ: inactive; TMEM16A reconf: inactive; TMEM16A Ca cntr: inactive; YFP-HEK293 quench: inactive; ClC-1 rat inh: inactive

How did CC1(C(=O)OCC(=O)Nc2ccc3ccccc3c2)CC1(Cl)Cl (stereo unspecified) do in these assays?
CHT allo act: inactive; TMEM16A inh: 25; CHT inh: inactive; ANO1 activ: inactive; TMEM16A reconf: inactive; TMEM16A Ca cntr: inactive; YFP-HEK293 quench: inactive; ClC-1 rat inh: inactive

How did Cc1nc2ccc(NC(=O)c3ccccc3)cc2s1 do in these assays?
CHT allo act: inactive; TMEM16A inh: inactive; CHT inh: inactive; ANO1 activ: inactive

How did CC(NC(C)c1ccccc1Cl)C(=O)Nc1cccc(S(=O)(=O)N2CCCCC2)c1 (stereo unspecified) do in these assays?
ANO1 activ: inactive

Results for CCCN(CCC)S(=O)(=O)c1ccc(C(=O)N2CCCc3ccccc32)cc1 ?
CHT allo act: inactive; TMEM16A inh: 100; CHT inh: inactive; ANO1 activ: inactive; TMEM16A reconf: inactive; TMEM16A Ca cntr: inactive; YFP-HEK293 quench: inactive; ClC-1 rat inh: inactive

Results for CCN1C(=O)C(=O)N(CC(=O)N(C)CC(=O)Nc2ccccc2C(F)(F)F)C1=O ?
ANO1 activ: inactive

Source: PubChem BioAssay (Johns Hopkins Ion Channel Center)
